Cruzain inh noDet: blocks cruzain activity in detergent-free assay | actives 2.3% (n = 200,000) | Potency, µM, most hits filed as inhibitors | AID 1476 | purified cruzain, Z-FR-AMC fluorescence, no detergent; further: nearly all actives have a fitted effect of over 40% in size
Target sequence (P25779 123-467 limits assumed): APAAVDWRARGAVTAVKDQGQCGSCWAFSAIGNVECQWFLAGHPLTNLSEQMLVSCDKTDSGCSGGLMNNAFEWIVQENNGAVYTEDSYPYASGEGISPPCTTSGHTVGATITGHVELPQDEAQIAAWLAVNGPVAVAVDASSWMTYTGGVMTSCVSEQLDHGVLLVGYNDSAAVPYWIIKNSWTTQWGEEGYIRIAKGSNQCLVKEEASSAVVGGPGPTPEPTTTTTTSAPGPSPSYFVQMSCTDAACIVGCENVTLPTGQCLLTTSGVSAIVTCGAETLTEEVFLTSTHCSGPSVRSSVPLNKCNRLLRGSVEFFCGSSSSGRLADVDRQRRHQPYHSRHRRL
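Detergent-free condition (0.00005% Triton X-100) in acetate buffer pH 5.5 with DTT. 1.5 nM enzyme and compound were pre-mixed 15 min, then 2 uM Z-FR-AMC substrate added; reaction progress from fluorescence change between first and third reads (60 s).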
Cruzain inh Det: inhibitors of Trypanosoma cruzi cruzain with detergent. Potency, µM, hits mostly inhibitors. actives 0.43% (n = 200,000). P25779. purified cruzain, Z-FR-AMC fluorescence, 0.01% Triton; further: nearly all actives have a fitted effect of over 40% in size
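Z-FR-AMC hydrolysis (2 uM substrate) by cruzain (1.5 nM) monitored kinetically at ex 360/em 450 nm after 15 min room-temperature compound exposure; 0.01% Triton X-100, pH 5.5, 5 mM DTT.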
Large screens that a line does not name were inactive; ! = not confirmed by another sample. The list is not random: actives were taken first. Their share in the collection is about 2.5%. The call rests on the fitted dose curve; in most records, active means well fitted curve in the direction sought with a large enough effect; inconclusive means small, poorly fitted or top-dose-only effect, or another doubt; inactive means no such curve, though single readings can be large; an effect the other way counts as inactive or inconclusive.

COc1ccc(-n2ccn3c(CC(C)(C)CC(=O)O)nnc3c2=O)cc1	none
CCOC(=O)c1ccc(NC(=O)c2noc3c2CCCC3)cc1	none
CCOCCCNC(=O)C(c1ccc(OC)cc1)N(Cc1cccs1)C(=O)c1ccc(NC(C)=O)cc1 (centres undefined)	Cruzain inh noDet inconclusive
COc1cc2c(cc1NC(=O)COc1cc(C)cc(C)c1)oc1ccccc12	none
CCCCC/C=C\CC(O)/C=C/c1cccc(CC(O)CCCCO)n1 (centres undefined)	none
CCCOc1ccc(/C=c2\sc3nc(-c4ccco4)nn3c2=O)cc1OCC	none
O=C(c1cccc(F)c1)N1CCC2(CC1)CCN(c1ccccn1)CC2	none
O=C(N/N=C1/C(=O)c2cccc3cccc1c23)c1ccc(Cl)cc1	Cruzain inh Det 10µM
Cc1ccccc1CNC(=O)c1ccc2nc(C(C)C)oc2c1	none
C/C(CCc1ccc2c(c1)OCO2)=N\N=C(/N)SC1CC(=O)N(c2ccccc2F)C1=O (centres undefined)	Cruzain inh noDet 15.8µM
Cc1ccc2nc(N3CCN(c4cccc(C)c4C)CC3)c3nnnn3c2c1	Cruzain inh noDet 3.98µM!
COc1ccc(CCNc2oc(/C=C/c3ccc(OC)c(OC)c3)nc2C#N)cc1	Cruzain inh noDet 15.8µM
Cc1cc(Cl)ccc1OC(C)C(=O)Nc1ccc(S(=O)(=O)Nc2cnc3ccccc3n2)cc1 (centres undefined)	Cruzain inh noDet inconclusive, Cruzain inh Det 25.1µM
Cc1cc(C)c2c(n1)sc1c(=O)n(-c3cc(Cl)ccc3C)nnc12	none
COc1cc(OC)c(NC(=O)c2ccc3c(c2)N(Cc2ccc(C)cc2)CCS3)cc1Cl	Cruzain inh noDet 7.94µM
c1ccc(B2OC[C@@H]3OB(c4ccccc4)O[C@H]([C@@H]4COB(c5ccccc5)O4)[C@@H]3O2)cc1	none
CN(C)c1ncc2nc(-c3cccs3)c(=O)n(C[C@H]3CCCO3)c2n1	none
O=C(Nc1ccccc1C(=O)OCC(=O)N1CCc2ccccc2C1)c1ccco1	Cruzain inh noDet 12.6µM
CC1CN=C(Nc2cccc3ccccc23)S1 (centres undefined)	none
COC(=O)C1=NN(c2ccccc2)C2(S1)S/C(=C\c1ccccc1)C(=O)N2c1ccccc1 (centres undefined)	Cruzain inh noDet 10µM
O=C(O)CCCSc1ccccc1	none
O=C(NC(=S)Nc1ccccc1N1CCOCC1)c1sc2ccccc2c1Cl	Cruzain inh noDet 10µM
CCCOc1ccc(Cc2nn3c(=O)/c(=C/c4ccco4)sc3nc2=O)cc1	Cruzain inh noDet 10µM
CCn1c2ccccc2c2cc(CN3CCN(Cc4ccc(Br)cc4)CC3)ccc21	Cruzain inh noDet inconclusive
COc1cc(NS(=O)(=O)c2ccc(NC(=O)C(C)Oc3ccc(Cl)cc3Cl)cc2)nc(OC)n1 (centres undefined)	none
O=C(/C=C/c1cccc([N+](=O)[O-])c1)NC(=S)Nc1cccc(NC(=O)c2ccccc2Cl)c1	Cruzain inh noDet 6.31µM
CCc1ccc(CNC(=O)Cn2nc(C)n3c(cc4cc(C)ccc43)c2=O)cc1	none
COc1cccc(N(C(=O)c2ccco2)c2nc(-c3sc(NC(=O)c4ccco4)nc3C)cs2)c1	Cruzain inh noDet inconclusive
Cc1ccc2nc(N3CCN(c4ccc(F)cc4)CC3)c3nnnn3c2c1	none
CN(C)c1nc(Nc2ccccc2)nc(N(C)C)n1	none
Cc1c(C)n(Cc2ccccc2)c2ccc(C(=O)N3CCN(c4ccccc4)CC3)cc12	Cruzain inh noDet inconclusive
COc1ccc(Nc2nc(Cl)nc(NCCO)n2)cc1	none
Cc1ccc(NC(=S)c2nc3ccccc3[nH]2)c(C)c1	none
Cc1ccc2c(c1)N(CC(=O)NCc1cccc(Cl)c1)C(=O)c1cccnc1O2	none
Cc1nc(NC(=O)c2ccco2)sc1-c1csc(Nc2ccc(Cl)cc2Cl)n1	Cruzain inh noDet 12.6µM
Cc1ccc(CN2CCSc3ccc(C(=O)Nc4ccc(F)cc4F)cc32)cc1	Cruzain inh noDet inconclusive
CCc1ccc(S(=O)(=O)c2nnn(-c3ccc(F)cc3)c2N)cc1	none
[O-][Br+2]([O-])O	Cruzain inh Det 22.4µM!
CC(C)CCNS(=O)(=O)c1ccc(-c2ccc(S(=O)(=O)NCCC(C)C)cc2)cc1	Cruzain inh noDet 10µM
O=C1CN2CCN(CC2)CC(=O)Nc2ccc(cc2)S(=O)(=O)c2ccc(cc2)NC(=O)CN2CCN(CC2)CC(=O)Nc2ccc(cc2)S(=O)(=O)c2ccc(cc2)N1	Cruzain inh noDet 3.16µM, Cruzain inh Det 3.16µM
COc1ccc(-c2nn(CC(=O)NCc3ccccc3)c3c2cnc2ccc(F)cc23)cc1	Cruzain inh noDet inconclusive
CCCCC(=O)Nc1cc(-c2cn3cccnc3n2)ccc1C	none
O=S(=O)(Nc1nc2ccc(S(=O)(=O)N3CCCC3)cc2s1)c1ccc(F)cc1	Cruzain inh noDet 15.8µM
Cc1cc(C)cc(Oc2nc3c(C)cccn3c(=O)c2/C=C(\C#N)c2nc3ccccc3s2)c1	none
Cc1ccc(N2CC(NC(=O)c3cc4ccccc4o3)CC2=O)cc1 (centres undefined)	none
NC(N)=NS(=O)(=O)c1ccc(NC(=S)NC(=O)c2sc3ccccc3c2Cl)cc1	Cruzain inh noDet 10µM
COc1ccccc1CN1CCC2(CC1)CCN(C(=O)c1cc(C(F)(F)F)cc(C(F)(F)F)c1)CC2	none
COc1cccc(NC(=O)CSC2=Nc3ccccc3C3=NC(CC(=O)NCc4ccc5c(c4)OCO5)C(=O)N23)c1 (centres undefined)	none
Cn1c(=O)c(-c2ccc(Cl)cc2)nc2cncnc21	none
NC(=O)Cn1c(=O)n(Cc2ccco2)c(=O)c2c3c(sc21)CCCCC3	none
Cc1nc(NC(=O)c2ccco2)sc1-c1csc(Nc2ccc(Cl)cc2)n1	Cruzain inh noDet 12.6µM
Nc1nnnn1CCO	none
CCOc1ccc(NS(=O)(=O)c2ccc3[nH]cc(C(=O)N4CCCC4)c(=O)c3c2)cc1	none
O=C(NC(=S)Nc1ccc(N2CCOCC2)c(Cl)c1)c1sc2ccccc2c1Cl	Cruzain inh noDet inconclusive
O=C(/C=C/c1cccc([N+](=O)[O-])c1)Nc1ccc(NC(=O)c2cccs2)cc1	Cruzain inh noDet 20µM
O=C(CN1C(=O)CCc2cc(S(=O)(=O)N3CCCCC3)ccc21)NCc1ccc(Cl)cc1	none
CC(=O)Nc1cccc(NC(=O)c2ccc([N+](=O)[O-])cc2Cl)c1	none
COc1ccc(/C=C/c2nc(C#N)c(N3CCCCCC3)o2)cc1OC	Cruzain inh noDet inconclusive
COc1ccc(C2c3c(ccc4ccccc34)Oc3ncn4nc(Cc5ccc(OC)c(OC)c5)nc4c32)cc1 (centres undefined)	none
CCOc1ccc(CCNC(=O)Cn2nnc(-c3ccccc3Cl)n2)cc1OCC	none
COc1ccc(CCNC(=O)c2ccc3c(c2)N(Cc2ccc(C)cc2)CCS3)cc1OC	none
COc1ccc(/C=C/c2nc(C#N)c(N3CCC(C(N)=O)CC3)o2)cc1OC	Cruzain inh noDet 31.6µM, Cruzain inh Det inconclusive
c1ccc(C2c3c(ccc4ccccc34)Oc3ncn4nc(-c5ccco5)nc4c32)cc1 (centres undefined)	Cruzain inh noDet 3.16µM
O=[N+]([O-])c1ccc(N2CCCC2)cc1NC(c1ccccc1)c1ccccc1	Cruzain inh noDet 10µM
CCC(Oc1ccccc1)C(=O)Nc1ccc(S(=O)(=O)Nc2cnc3ccccc3n2)cc1 (centres undefined)	Cruzain inh noDet inconclusive
Cn1nc(-c2ccc(OCC(=O)Nc3cccc(C(F)(F)F)c3)cc2)c2ccccc2c1=O	none
Cc1ccc(Cl)cc1Nc1nc(-c2sc(NC(=O)c3ccco3)nc2C)cs1	Cruzain inh noDet 25.1µM
CSc1nc(NC(C)C)nc(NC(C)C)n1	none

Compound activity from PubChem.
